Inconclusive results are not listed. Calls of active or inactive are those of the source. Calls follow the shape of the full dose curve.
% is scaled to controls: 0 for no effect and ±100 for the full control effect; potency is read from the fitted curve at half-maximal effect.

The target in the test is Muscarinic acetylcholine receptor M1 (Homo sapiens) (UniProt P11229). The experiment in a line: Cholinergic receptor muscarinic 1 (CHRM1) small molecule antagonists, cell-based qHTS assay (AID 1963588). Also: nearly all actives have a fitted effect of over 40% in size. Conditions: CHRM1-CHO antagonist mode, calcium flux fluorescence; series mostly up to 61.5 µM; activity, negative = inhibition: at the top concentration. An excerpt: National Center for Advancing Translational Sciences [NCATS]
Chain of Muscarinic acetylcholine receptor M1 (Homo sapiens) (P11229 whole entry, looked up): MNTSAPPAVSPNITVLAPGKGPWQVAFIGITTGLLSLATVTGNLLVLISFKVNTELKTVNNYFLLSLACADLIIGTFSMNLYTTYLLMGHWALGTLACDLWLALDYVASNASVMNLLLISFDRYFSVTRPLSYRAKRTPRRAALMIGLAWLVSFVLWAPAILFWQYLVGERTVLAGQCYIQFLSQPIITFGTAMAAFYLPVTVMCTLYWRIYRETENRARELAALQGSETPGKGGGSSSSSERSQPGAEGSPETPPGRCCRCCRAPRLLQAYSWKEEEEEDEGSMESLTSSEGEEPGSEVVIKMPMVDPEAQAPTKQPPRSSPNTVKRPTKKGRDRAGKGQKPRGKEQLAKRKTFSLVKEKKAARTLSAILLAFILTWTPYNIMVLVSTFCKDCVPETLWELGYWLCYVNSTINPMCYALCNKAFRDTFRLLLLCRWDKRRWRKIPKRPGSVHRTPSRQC
Division of Preclinical Innovation [DPI]
U.S. Environmental Protection Agency [EPA]
National Institutes of Environmental Health Sciences [NIEHS]
National Toxicology Program [NTP]
U.S. Food and Drug Administration [FDA]
The CHRM1 is a muscarinic receptor. This receptor plays a crucial role in learning and memory processes and has long been identified as a promising therapeutic target for the improvement of cognitive decline in Alzheimer's disease (AD). The CHRM1-CHO cell line stably expressing human muscarinic acetylcholine receptor M1 (CHRM1) can be used for screening agonists and antagonists of interactions between CHRM1 and its ligands. The CHRM1-CHO Calcium Flux Assay is a homogeneous fluorescence-based assay for detecting the intracellular calcium level using FDSS kinetic plate reader system.
Tox21 Assay Protocol Summary:
CHRM1-CHO cells were dispensed at 1000 cells/3uL/well in 1536-well black-clear bottom plates using a Multidrop Dispenser. After the assay plates were incubated at a 37 C/5% CO2 incubator for 18 h, 3 uL of Dye Loading Buffer was transferred to the assay plate by a Flying Reagent Dispenser. The assay plates were incubated at 37 C for 1h. For antagonist mode, 23 nL of compounds dissolved in DMSO, positive controls or DMSO only was transferred to the assay plate by a pin tool. After 5 min incubation at room temperature, 1.5 uL of acetylcholine at 50nM was added to each well. The fluorescence intensity in the plates was measured using FDSS 7000EX kinetic plate reader for 3 min at 1 sec intervals. Each test compound was measured at 15 concentrations in three independent runs.
For orientation: In qHTS, concentration-response curves come from the screen itself.
Turning to `C=C[Si](OCC)(OCC)OCC`, the “activity, negative = inhibition” value was -5.31% (inactive). The same measure, in the same setting: to `BrCc1cccc(Oc2ccccc2)c1` belongs 1.07% (inactive); to `O=S(c1cc(Cl)cc(Cl)c1O)c1cc(Cl)cc(Cl)c1O`, 13.4% [at 28.3 µM] (inactive).

As for `S=c1nccc[nH]1`, the “activity, negative = inhibition” value was -18% (inactive). As to `N[C@@H](C(=O)N[C@@H]1C(=O)N2C(C(=O)O)=C(Cl)CS[C@H]12)c1ccccc1`, the activity, negative = inhibition is 6.01% [at 5.58 µM] (inactive). On the same count and under the same terms, to `COc1cc2nc(N(C)CCCNC(=O)C3CCCO3)nc(N)c2cc1OC` (stereo not given) belongs -15.7% [at 28.3 µM] (inactive). For `Cc1ccccc1N=C(N)Nc1ccccc1C`, the Potency was 7.35 µM (active). On to `O=C=Nc1ccc(Cl)c(Cl)c1`, for which the “activity, negative = inhibition” value is 23.2% (inactive). Same read-out and setting: to `CCOc1ccc(NC(N)=O)cc1` belongs 2.05% (inactive); to `C/C=C/C(=O)C1=C(C)CCCC1(C)C`, 0.0149% (inactive).

Consider `Cc1ccc(C(C)C)cc2c(C)ccc1-2`, for which the “activity, negative = inhibition” value is 0.478% [at 28.3 µM] (inactive). For the compound `C=CCN1C[C@H](C(=O)N(CCCN(C)C)C(=O)NCC)C[C@@H]2c3cccc4[nH]cc(c34)C[C@H]21`, the “activity, negative = inhibition” value is -6.79% [at 28.3 µM] (inactive).

As to `CC1=CC(=O)CCC1`, the “activity, negative = inhibition” value was 1.88% (inactive).

As to `CC(C)(c1ccc(Oc2ccc(N)cc2)cc1)c1ccc(Oc2ccc(N)cc2)cc1`, the “activity, negative = inhibition” value was -15.4% (inactive).

Consider `O=C(O)c1c2ccccc2cc2ccccc12`, for which the “activity, negative = inhibition” value is 0.701% (inactive). Turning to `CN1CCN(c2ccccc2/C=C2\SCCN(c3ccc(Cl)c(Cl)c3)C2=O)CC1`, the Potency was 7.48 µM (active). Regarding `C1CCC2=NCCCN2CC1`, the “activity, negative = inhibition” value was -30% (inactive). For `c1ccc2c(c1)-c1ccc3ccc4cccc5cc-2c1c3c45`, the “activity, negative = inhibition” value was -23.2% [at 28.3 µM] (inactive). As to `O=CO`, the activity, negative = inhibition was 7.62% [at 5.58 µM] (inactive).

Consider `CCN(CC)c1ccc2c(-c3ccccc3C(=O)O)c3ccc(=[N+](CC)CC)cc-3oc2c1`, for which the “activity, negative = inhibition” value is 30.5% (inactive). Regarding `CCCCCCCCCCCCCCCCN(C)C`, the activity, negative = inhibition is 5.3% [at 5.58 µM] (inactive).

For `O=C(NCC(O)CO)c1c(I)c(C(=O)NCC(O)CO)c(I)c(N(CCO)C(=O)CO)c1I` (stereo not given), the “activity, negative = inhibition” value was 22.7% [at 28.3 µM] (inactive). For `Oc1cccc(Nc2ccccc2)c1`, the “activity, negative = inhibition” value was 6.75% (inactive). Still for that read-out and setting: as for `CCCCOC(=O)CCC(C)=O`, the figure is -15.8% (inactive); as for `OCCN1CCOCC1`, 11.9% (inactive). On the same count and under the same terms, to `COc1cc(S(=O)(=O)Nc2ccccc2)c(OC)cc1N` belongs 14.4% (inactive); to `S=C([S-])NCCNC(=S)[S-].[Mn+2]`, -0.241% (inactive); to `[Cl][Bi]([Cl])([c]1ccccc1)([c]1ccccc1)[c]1ccccc1`, -12.9% (inactive). Same read-out and setting: to `Cc1cccc2c1cc1ccc3cccc4ccc2c1c34` belongs -11.4% (inactive); to `Brc1cc(Br)c(Oc2cc(Br)c(Br)cc2Br)cc1Br`, 32.1% [at 28.3 µM] (inactive).

For the compound `Cc1[nH]nc2c1N=C(c1ccccc1Cl)c1cc([N+](=O)[O-])ccc1N2`, the “activity, negative = inhibition” value is 12.2% (inactive). Still for that read-out and setting: as for `COC(C(=O)O)c1ccccc1` (stereo not given), the figure is 11.4% (inactive).

Turning to `Sc1nc(S)nc(S)n1`, the “activity, negative = inhibition” value was 14.2% [at 28.3 µM] (inactive). With `CO[C@]1(NC(=O)CSC(F)F)C(=O)N2C(C(=O)O)=C(CSc3nnnn3CCO)CO[C@H]21`, the “activity, negative = inhibition” value was 3% [at 28.3 µM] (inactive). As for `O=C(O)c1nc(Cl)c(Cl)c(Cl)c1Cl`, the “activity, negative = inhibition” value is 2.25% (inactive). As to `C=CC(=O)OCCC#N`, the “activity, negative = inhibition” value was -2.69% (inactive). Regarding `CCCC(CC)CCCCCCCN` (stereo not given), the Potency was 4.84 µM (active).

As to `c1ccc(-c2ccc(-c3ccccc3)cc2)cc1`, the activity, negative = inhibition was 9.45% [at 12.6 µM] (inactive). As to `O=C(O)CN(CCN(CC(=O)O)CC(=O)O)CC(=O)O`, the activity, negative = inhibition is 37.7% [at 2.17 µM] (inactive). On the same count and under the same terms, to `CS(=O)(=O)c1ccc([C@@H](O)[C@@H](CF)NC(=O)C(Cl)Cl)cc1` belongs 1.56% [at 28.3 µM] (inactive).

The record behind these values is PubChem BioAssay (Tox21).
